# “And” between values parts separate entries of the source, which are not always exact repeats. Equal values may be shown once. Records with an inconclusive call do not appear. The source made the active and inactive calls. Calls follow the shape of the full dose curve.
# Test: qHTS Assay for Lipid Storage Modulators (AID 1519); as to activity change, negative = inhibition: % is scaled to controls: 0 for no effect and ±100 for the full control effect
# Conditions: Drosophila S3 cells, BODIPY lipid droplet/cell ratio, laser cytometry, cells loaded with oleic acid
# Description: NIH Molecular Libraries Probe Production Centers Network [MLPCN]
# NIH Chemical Genomics Center [NCGC]
# Assay Submitter (PI): Beller, Mathias; Max-Planck-Institut fur Biophysikalische Chemie
# NCGC Assay Overview: Storing lipids as a reservoir for energy or the anabolism of elementary metabolites is a common feature of probably all cells and is conserved from bacteria to humans. The universal cellular lipid storage organelle is the so-called lipid storage droplet (LD). Although ubiquitous, LDs share a simple structure composed of a hydrophobic core that harbors the storage lipids, which is shielded by a droplet-specific phospholipid monolayer to which proteins are attached. The current model of LD biogenesis involves an incorporation of the lipid core into the membrane leaflets of the endoplasmic reticulum (ER) followed by a subsequent budding-like maturation of a LD, which ultimately pinches off. Once released, LD volume can increase by localized lipogenesis or fusion of existing droplets. Storage lipids are re-mobilized enzymatically by lipase activity. Lipase regulation in the adipocyte is heavily studied and involves multiple components including catecholamine signaling, the LD-associated proteins Perilipin and comparative gene identification-58 (CGI-58) and at least two lipases named hormone sensitive lipase (HSL) and adipocyte triglyceride lipase (ATGL). LD regulation outside of the adipocyte is poorly understood and only few components are known. However, there is an urgent need to learn more about ectopic fat depots as mislocalized storage of lipids, for example in the liver or muscle, is an eminent health problem associated with insulin resistance or the metabolic syndrome. We developed a laser-scanning cytometer assay to enable 1,536-well screening and combined the results of the small molecules screen with an RNAi database based on lipid storage.
# NCGC Assay Protocol Summary:
# We dispensed 4 uL of cells at 1.25 x 10^6 cells/mL into LoBase Aurora COC 1,536-well plates (black walled, clear bottom) with a bottle-valve solenoid-based dispenser (Aurora) to obtain 5,000 cells/well. Triacsin C (Sigma-Aldrich T-4540), an inhibitor of long-chain fatty acyl CoA synthetase that blocks synthesis of triglycerides, was used as a positive control for lipid under-storage. A total of 23 nL of compound solution of different concentrations were transferred to the assay plates using a Kalypsys pin tool equipped with a 1,536-pin array containing 10-nL slotted pins (FP1S10, 0.457-mm diameter, 50.8 mm long; V&P Scientific). One microliter of oleic acid (400 uM) was added, and the plate was lidded with stainless steel rubber gasket lined lids containing pinholes. […] Fluorescence was detected by excitation of the fluorophores with a 488-nm laser on an Acumen Explorer (TTP Lab Tech). The total intensity in channel 1 (500-530 nm) reflected lipid droplet accumulation. […] The ratio of the total intensity in PMT channel 1 over total intensity of channel 3 was also calculated. Percent activity was computed relative to an internal control (100% inhibited lipid droplet deposition due to the presence of 20 uM Triacsin C), which was added to 32 wells/plate.
# [1] = measured here: cell count channel max response
# [2] = measured here: lipid channel max response
Structure (SMILES),"activity change, negative = inhibition (at 25.7 µM (top of the series))",max response [1],max response [2],"activity change, negative = inhibition (at 57.5 µM (top of the series))"
CC1(C)S[C@@H]2[C@H](NC(=O)Cc3ccccc3)C(=O)N2[C@H]1C(=O)O,-1.47% (inactive),2.65%,2.53%,
CCOc1ccc2c(c1)C(C)=CC(C)(C)N2,-15.7% (inactive),-17.3%,-29.2%,
CC1(C)S[C@@H]2[C@H](NC(=O)[C@@H](NC(=O)N3CCNC3=O)c3ccccc3)C(=O)N2[C@H]1C(=O)O,-1.89% (inactive),-12.9%,-11.6%,
CCN(CC)Cc1cc(Nc2ccnc3cc(Cl)ccc23)ccc1O,-2.24% (inactive),-18.5%,-20.7%,
CC[N+](C)(C)Cc1ccccc1Br,-0.125% (inactive),1.39% and 57.6%,2.06% and 57.4%,0.506% (inactive)
CCCC(=O)Nc1ncnc2c1ncn2[C@@H]1O[C@@H]2COP(=O)(O)O[C@H]2[C@H]1OC(=O)CCC,,-7.18%,-6.01%,1.77% (inactive)
CCC(=O)NCCC1CCc2ccc3c(c21)CCO3 (stereo not drawn),,9.34%,23.8%,11.3% (inactive)
C=CCSSSCC=C,,-4.64%,3.63%,6.54% (inactive)
C[C@@H]1CCC2[C@@H](C)[C@@H](O)O[C@@H]3O[C@@]4(C)CC[C@@H]1[C@@]23OO4 (stereo partly drawn),,14.2%,15.2%,-0.729% (inactive)
CN1Cc2c(N)cccc2C(c2ccccc2)C1 (stereo not drawn),,11.3%,9.26%,0.643% (inactive)
CC1=C(/C=C/C(C)=C/C=C/C(C)=C/C=C/C=C(C)/C=C/C=C(C)/C=C/C2=C(C)C(=O)CCC2(C)C)C(C)(C)CCC1=O,,20.9%,28.3%,5.18% (inactive)
O=c1ccn([C@@H]2O[C@H](CO)[C@@H](O)[C@H]2O)c(=O)[nH]1,,-6.37%,-5.71%,1.01% (inactive)
NC(=O)c1ncn(C2OC(CO)C(O)C2O)n1 (stereo not drawn),,6.51%,12.6%,2.97% (inactive)
CCCC(=O)Nc1ncnc2c1ncn2C1OC2COP(=O)(O)OC2C1OC(=O)CCC (stereo not drawn),,15.6%,29.9%,10.5% (inactive)
